# Assay results: the supplement of paper PMC10037445
# “And” between values parts separate entries of the source, which are not always exact repeats. Equal values may be shown once. ± gives the standard deviation of the averaged measurements. The full ranking holds about 2,900 compounds; the median of “IRF Lucia reporter activity, fold change vs agonist alone” is about 0.9, and the highest 2% start at about 2.8. For the sample, the highest values were picked, then their nearest neighbours and some compounds at random.
# Tests used:
# RAW-Dual [1] = test: IRF Lucia reporter activity, fold change vs agonist alone; cytotoxicity flag (confluency mask): not cytotoxic; higher = enhanced IRF activity
# Outline: (§1)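 Reporter activity is given as fold change relative to agonist-alone wells. To measure it, 50 nL of library stock was pin-tooled onto RAW-Dual macrophages (50,000 cells/well, DMEM, 384-well plates), a PRR agonist followed 1 h later, and cells stayed at 37 °C, 5% CO2. Twenty hours on, supernatant was assayed for IRF (QuantiLuc luminescence) and NF-κB (QuantiBlue, 620 nm absorbance), and wells under 70% of agonist-control IncuCyte confluency in both mask sets were marked cytotoxic.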
# RAW-Dual [2] = test: IRF Lucia reporter activity, fold change vs agonist alone; higher = enhanced IRF activity; conditions: library stock concentration (final ~1000-fold dilution): 10 mM, agonist: MPLA (TLR4) […]
# Outline: as §1
# RAW-Dual [3] = test: IRF Lucia reporter activity, fold change vs agonist alone; cytotoxicity flag (confluency mask): cytotoxic (confluency <70% of control); higher = enhanced IRF activity
# Outline: as §1
# [4] = agonist: 3'3'-cGAMP (STING) 10 ug/mL
# [5] = cytotoxicity flag (confluency mask): not cytotoxic
# [6] = cytotoxicity flag (confluency mask): cytotoxic (confluency <70% of control)
smiles,measurement,setting,value
COc1cc(C(=O)O)ccc1NC(=O)C1NC(CC(C)(C)C)C(C#N)(c2ccc(Cl)cc2F)C1c1cccc(Cl)c1F (stereo not given) (library stock concentration (final ~1000-fold dilution): 10 mM),IRF Lucia reporter activity,RAW-Dual [1]; [4],0.62
same,IRF Lucia reporter activity,RAW-Dual [1]; agonist: LPS (TLR4) 0.1 ug/mL,0.186
O=c1cc(-c2ccccc2)oc2cc(OC3OC(CO)C(O)C(O)C3O)c(O)c(O)c12 (stereo not given) (library stock concentration (final ~1000-fold dilution): 10 mM),IRF Lucia reporter activity,RAW-Dual [1]; [4],0.862
same,IRF Lucia reporter activity,RAW-Dual [1]; agonist: LPS (TLR4) 0.1 ug/mL,0.849
CC(Nc1ncnc(N)c1C#N)c1cc2cccc(-c3ccc(=O)n(C)c3)c2c(=O)n1C(C)C (stereo not given) (library stock concentration (final ~1000-fold dilution): 10 mM),IRF Lucia reporter activity,RAW-Dual [1]; [4],1.14
same,IRF Lucia reporter activity,RAW-Dual [1]; agonist: LPS (TLR4) 0.1 ug/mL,8.45
CC(Nc1ncnc2[nH]cnc12)c1cc2cccc(Cl)c2c(=O)n1-c1ccccc1 (stereo not given),IRF Lucia reporter activity,RAW-Dual [2]; [5],1.42
CC(Nc1ncnc(N)c1C#N)c1cc2cccc(-c3ccc(=O)n(C)c3)c2c(=O)n1C(C)C (stereo not given),IRF Lucia reporter activity,RAW-Dual [2]; [5],7.07
CC(NC(=O)c1c(N)nn2cccnc12)c1cc2cccc(C#Cc3cnn(C)c3)c2c(=O)n1-c1ccccc1 (stereo not given) (library stock concentration (final ~1000-fold dilution): 10 mM),IRF Lucia reporter activity,RAW-Dual [1]; [4],0.813
same,IRF Lucia reporter activity,RAW-Dual [1]; agonist: LPS (TLR4) 0.1 ug/mL,1.14
CC(Nc1ncnc2[nH]cnc12)c1cc2cccc(Cl)c2c(=O)n1-c1ccccc1 (stereo not given) (library stock concentration (final ~1000-fold dilution): 10 mM),IRF Lucia reporter activity,RAW-Dual [1]; [4],0.659
same,IRF Lucia reporter activity,RAW-Dual [1]; agonist: LPS (TLR4) 0.1 ug/mL,0.799
Cl.Fc1ccc(C2CCNCC2COc2ccc3c(c2)OCO3)cc1 (stereo not given),IRF Lucia reporter activity,RAW-Dual [2]; [5],1.35
Cl.Fc1ccc(C2CCNCC2COc2ccc3c(c2)OCO3)cc1 (stereo not given) (library stock concentration (final ~1000-fold dilution): 10 mM),IRF Lucia reporter activity,RAW-Dual [1]; [4],0.928
same,IRF Lucia reporter activity,RAW-Dual [1]; agonist: LPS (TLR4) 0.1 ug/mL,1.02
OCC1=CC(O)C2C=COC(OC3OC(CO)C(O)C(O)C3O)C12 (stereo not given) (library stock concentration (final ~1000-fold dilution): 10 mM),IRF Lucia reporter activity,RAW-Dual [1]; [4],1.05
same,IRF Lucia reporter activity,RAW-Dual [1]; agonist: LPS (TLR4) 0.1 ug/mL,1.37
OCC1=CC(O)C2C=COC(OC3OC(CO)C(O)C(O)C3O)C12 (stereo not given),IRF Lucia reporter activity,RAW-Dual [2]; [5],1.01
O=C(O)CCc1c[nH]c2ccccc12 (library stock concentration (final ~1000-fold dilution): 10 mM),IRF Lucia reporter activity,RAW-Dual [1]; [4],0.921
same,IRF Lucia reporter activity,RAW-Dual [1]; agonist: LPS (TLR4) 0.1 ug/mL,1.18
c1ccc2c(CCNc3ccc(Nc4ccncc4)cc3)c[nH]c2c1,IRF Lucia reporter activity,RAW-Dual [2]; [5],2.97
c1ccc2c(CCNc3ccc(Nc4ccncc4)cc3)c[nH]c2c1 (library stock concentration (final ~1000-fold dilution): 10 mM),IRF Lucia reporter activity,RAW-Dual [1]; [4],0.706
same,IRF Lucia reporter activity,RAW-Dual [1]; agonist: LPS (TLR4) 0.1 ug/mL,0.612
OCc1c[nH]c2ccccc12,IRF Lucia reporter activity,RAW-Dual [2]; [5],1.07 ± 0.022
OCc1c[nH]c2ccccc12 (library stock concentration (final ~1000-fold dilution): 10 mM),IRF Lucia reporter activity,RAW-Dual [1]; [4],0.803 and 0.565
same,IRF Lucia reporter activity,RAW-Dual [1]; agonist: LPS (TLR4) 0.1 ug/mL,0.839 and 0.758
CN1CC2c3ccccc3Oc3ccc(Cl)cc3C2C1.O=C(O)/C=C\C(=O)O (stereo not given),IRF Lucia reporter activity,RAW-Dual [2]; [6],1.95
CN1CC2c3ccccc3Oc3ccc(Cl)cc3C2C1.O=C(O)/C=C\C(=O)O (stereo not given) (library stock concentration (final ~1000-fold dilution): 10 mM),IRF Lucia reporter activity,RAW-Dual [3]; [4],0.746
same,IRF Lucia reporter activity,RAW-Dual [3]; agonist: LPS (TLR4) 0.1 ug/mL,0.716
O=[N+]([O-])c1ccc(Sc2cccc[n+]2[O-])c2nonc12 (library stock concentration (final ~1000-fold dilution): 10 mM),IRF Lucia reporter activity,RAW-Dual [3]; [4],0.262
same,IRF Lucia reporter activity,RAW-Dual [3]; agonist: LPS (TLR4) 0.1 ug/mL,0.0128
C#CCN(C)CCCOc1ccc(Cl)cc1Cl.Cl (library stock concentration (final ~1000-fold dilution): 10 mM),IRF Lucia reporter activity,RAW-Dual [1]; [4],1.06
same,IRF Lucia reporter activity,RAW-Dual [1]; agonist: LPS (TLR4) 0.1 ug/mL,1.19
C#CCN(C)CCCOc1ccc(Cl)cc1Cl.Cl,IRF Lucia reporter activity,RAW-Dual [2]; [5],1.12
O=C(Nc1ccc([N+](=O)[O-])cc1Cl)c1cc(Cl)ccc1O,IRF Lucia reporter activity,RAW-Dual [2]; [5],0.899
O=C(Nc1cc(C(F)(F)F)ccc1N1CCCCC1)c1ccncc1,IRF Lucia reporter activity,RAW-Dual [2]; [5],1.18
O=C(Nc1cc(C(F)(F)F)ccc1N1CCCCC1)c1ccncc1 (library stock concentration (final ~1000-fold dilution): 10 mM),IRF Lucia reporter activity,RAW-Dual [1]; [4],1.05
same,IRF Lucia reporter activity,RAW-Dual [1]; agonist: LPS (TLR4) 0.1 ug/mL,0.874
O=C(Nc1cc(C(F)(F)F)cc(C(F)(F)F)c1)c1cc(Cl)ccc1O,IRF Lucia reporter activity,RAW-Dual [2]; [6],3.54 ± 1.7
CC12C=CC(=O)NC1CCC1C2CCC2(C)C(C(=O)Nc3cc(C(F)(F)F)ccc3C(F)(F)F)CCC12 (stereo not given) (library stock concentration (final ~1000-fold dilution): 10 mM),IRF Lucia reporter activity,RAW-Dual [1]; [4],1.22
same,IRF Lucia reporter activity,RAW-Dual [1]; agonist: LPS (TLR4) 0.1 ug/mL,1.38
CC(ONC(=O)c1cc(C(F)(F)F)cc(C(F)(F)F)c1)C(=O)Nc1ccc(Cl)cc1 (stereo not given) (library stock concentration (final ~1000-fold dilution): 10 mM),IRF Lucia reporter activity,RAW-Dual [1]; [4],0.52
same,IRF Lucia reporter activity,RAW-Dual [1]; agonist: LPS (TLR4) 0.1 ug/mL,0.52
O=C(Nc1cc(C(F)(F)F)cc(C(F)(F)F)c1)c1cc(Cl)ccc1O (library stock concentration (final ~1000-fold dilution): 10 mM),IRF Lucia reporter activity,RAW-Dual [3]; [4],0.03 and 0.0207
same,IRF Lucia reporter activity,RAW-Dual [3]; agonist: LPS (TLR4) 0.1 ug/mL,3.59 and 3.92
O=C(Nc1ccc([N+](=O)[O-])cc1Cl)c1cc(Cl)ccc1O (library stock concentration (final ~1000-fold dilution): 10 mM),IRF Lucia reporter activity,RAW-Dual [1]; [4],0.354
same,IRF Lucia reporter activity,RAW-Dual [1]; agonist: LPS (TLR4) 0.1 ug/mL,2.53
O=C(Nc1cc(C(F)(F)F)ccc1C(F)(F)F)c1cc(Br)ccc1O (library stock concentration (final ~1000-fold dilution): 10 mM),IRF Lucia reporter activity,RAW-Dual [3]; [4],0.0368
same,IRF Lucia reporter activity,RAW-Dual [3]; agonist: LPS (TLR4) 0.1 ug/mL,4.46
CC12C=CC(=O)NC1CCC1C2CCC2(C)C(C(=O)Nc3cc(C(F)(F)F)ccc3C(F)(F)F)CCC12 (stereo not given),IRF Lucia reporter activity,RAW-Dual [2]; [5],1.08
